Data taken from the supplement of paper PMC7411054.
Where a name gives a salt, the structure may show the parent alone.

Columns and labels:
Assay in all cases: lowest phenotypically active concentration; higher = less potent
Settings in all cases: treatment time: 24 h
[1] = test system: A549-CANX-COX4
Method in brief: (§1)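 Phenotypic activity depended on meeting both a deviation and a reproducibility criterion. The fifteen gene-edited A549, HepG2 and WPMY1 reporter lines were treated at 0.3, 1, 3 or 9 µM for 24 h, four wells each, then imaged live with features normalised to solvent control wells. Deviation required ≥3 of 4 wells past the 95th percentile of control Euclidean distances, and reproducibility a median replicate Pearson correlation above the 95th percentile of non-replicates.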

[2] = test system: A549-TP53BP1-CLTA
Method in brief: as §1

[3] = test system: HepG2-CANX-COX4
Method in brief: as §1

[4] = test system: HepG2-GM130-SQSTM1
Method in brief: as §1

[5] = test system: HepG2-TP53BP1-CLTA
Method in brief: as §1

[6] = test system: HepG2-TUBA1B-RELA
Method in brief: as §1

[7] = test system: WPMY1-ACTB-RAB5A
Method in brief: as §1

[8] = test system: WPMY1-CANX-COX4
Method in brief: as §1

[9] = test system: WPMY1-TP53BP1-CLTA
Method in brief: as §1

[10] = test system: WPMY1-TUBA1B-RELA
Method in brief: as §1

SMILES | lowest phenotypically active concentration [1] [µM] | lowest phenotypically active concentration [2] [µM] | lowest phenotypically active concentration [3] [µM] | lowest phenotypically active concentration [4] [µM] | lowest phenotypically active concentration [5] [µM] | lowest phenotypically active concentration [6] [µM] | lowest phenotypically active concentration [7] [µM] | lowest phenotypically active concentration [8] [µM] | lowest phenotypically active concentration [9] [µM] | lowest phenotypically active concentration [10] [µM]
Clc1ccc(N/N=C(\c2ccccc2)c2ccccn2)nc1 | 3 | 3 | ≤ 0.3 | 1 | ≤ 0.3 | ≤ 0.3 | 1 | 1 | 1 | 1
CN1CCCC(n2nc(Cc3ccc(Cl)cc3)c3ccccc3c2=O)CC1 (stereo not given) [azelastine] | 9 | 9 | – | 9 | 9 | 9 | 9 | 9 | 9 | 9
Nc1ncnc(Nc2ccc(OCc3ccccc3)c(Cl)c2)c1/C=N/OCCN1CCOCC1 | 9 | 1 | – | 9 | 9 | 9 | – | – | – | –
Cc1ccc(NC(=O)CCCCCC(=O)Nc2ccccc2N)cc1 | 3 | 3 | 9 | 3 | 3 | 9 | 9 | 3 | 3 | 9
CN1CCN(C(=O)CN[C@H]2C[C@@H]2c2ccc(OCc3ccccc3)cc2)CC1 [RN 1 dihydrochloride] | 9 | 9 | – | 3 | 9 | 3 | 9 | 9 | 9 | 9
N=C(N)c1ccc(OCCCCCOc2ccc(C(=N)N)cc2)cc1 [pentamidine] | ≤ 0.3 | 3 | 9 | – | 9 | 9 | – | – | – | –
COc1cc2c(cc1O)CC[C@@H]1[C@@H]2CC[C@]2(C)[C@@H](O)CC[C@@H]12 [2-methoxyestradiol] | 1 | 1 | 1 | 3 | 3 | 3 | 1 | 1 | 1 | 1
CO[C@H]1C=CC=C(C)C(=O)NC2=CC(=O)C(NCCN(C)C)=C(C[C@@H](C)C[C@H](OC)[C@H](O)[C@@H](C)C=C(C)[C@@H]1OC(N)=O)C2=O [17-DMAG hydrochloride] | ≤ 0.3 | ≤ 0.3 | ≤ 0.3 | ≤ 0.3 | ≤ 0.3 | ≤ 0.3 | ≤ 0.3 | ≤ 0.3 | ≤ 0.3 | ≤ 0.3
O=C(Nc1cccnc1)N1CCC(Cc2cccc(Oc3ccc(C(F)(F)F)cn3)c2)CC1 | 9 | 9 | – | – | 9 | 9 | – | – | – | –
O=C(Nc1c[nH]nc1-c1nc2cc(CN3CCOCC3)ccc2[nH]1)NC1CC1 | ≤ 0.3 | ≤ 0.3 | ≤ 0.3 | ≤ 0.3 | ≤ 0.3 | ≤ 0.3 | ≤ 0.3 | ≤ 0.3 | ≤ 0.3 | ≤ 0.3
CC(C)CNc1nc(-c2cccc3ncccc23)cn2c(-c3ccc(C(=O)NC4CC4)cc3)cnc12 | 1 | 1 | 1 | 1 | 1 | 1 | 1 | – | 1 | –
CCN(CC)CCNc1ccc(CO)c2sc3ccccc3c(=O)c12 [hycanthone] | 9 | 9 | – | 9 | 9 | 9 | 9 | 9 | 9 | 9
COc1cc2c(N3CCN(C(=O)Nc4ccc(OC(C)C)cc4)CC3)ncnc2cc1OCCCN1CCCCC1 [tandutinib] | 9 | 9 | 9 | 9 | 9 | 3 | 9 | 9 | – | 9
CCCCNNC(=O)c1ccc(Br)cc1 | 3 | 3 | 1 | 1 | 1 | 9 | – | 9 | 9 | 9
C=CC(=O)Nc1cccc(Nc2nc(Nc3ccc(Oc4ccnc(C(=O)NC)c4)cc3)ncc2F)c1 | 9 | 9 | – | 9 | 9 | 9 | 3 | 9 | – | –
Cc1cc(Nc2nc(N[C@@H](C)c3ncc(F)cn3)ncc2Cl)n[nH]1 | 3 | 3 | 3 | 3 | ≤ 0.3 | 1 | 3 | 9 | 3 | 3
COc1cc(O)cc(O)c1C(=O)/C=C/c1ccccc1 [Cardamonin] | 9 | 9 | 9 | 3 | – | 9 | 9 | 9 | 9 | 9
CC[C@]12CCCN3CCc4c(n(c5ccccc45)C(=O)C1)[C@@H]32 [Eburnamonine (-)] | 9 | 9 | – | – | 9 | 9 | 9 | 9 | 3 | 9
Nc1nc(Cl)nc2c1ncn2[C@@H]1O[C@H](CO)[C@@H](O)[C@@H]1F [clofarabine] | ≤ 0.3 | 1 | ≤ 0.3 | ≤ 0.3 | ≤ 0.3 | ≤ 0.3 | ≤ 0.3 | 9 | ≤ 0.3 | ≤ 0.3
O=C(NOC[C@H](O)CO)c1ccc(F)c(F)c1Nc1ccc(I)cc1F | 1 | ≤ 0.3 | ≤ 0.3 | ≤ 0.3 | ≤ 0.3 | ≤ 0.3 | 1 | – | 1 | –
CN(C)C(=O)C(CCN1CCC(O)(c2ccc(Cl)cc2)CC1)(c1ccccc1)c1ccccc1 [loperamide] | 9 | 9 | – | 9 | 9 | 3 | 9 | 9 | 9 | 9
CNC(=O)c1cc(Oc2ccc(NC(=O)Nc3ccc(Cl)c(C(F)(F)F)c3)cc2)ccn1 [sorafenib] | 9 | ≤ 0.3 | 3 | 3 | 9 | 3 | ≤ 0.3 | 3 | – | 9
Cn1cnc2c(F)c(Nc3ccc(Br)cc3Cl)c(C(=O)NOCCO)cc21 [selumetinib] | 1 | ≤ 0.3 | ≤ 0.3 | ≤ 0.3 | ≤ 0.3 | 1 | 9 | – | 3 | –

SMILES | lowest phenotypically active concentration [1] [µM] | lowest phenotypically active concentration [2] [µM] | lowest phenotypically active concentration [3] [µM] | lowest phenotypically active concentration [4] [µM] | lowest phenotypically active concentration [5] [µM] | lowest phenotypically active concentration [6] [µM] | lowest phenotypically active concentration [7] [µM] | lowest phenotypically active concentration [8] [µM] | lowest phenotypically active concentration [9] [µM] | lowest phenotypically active concentration [10] [µM]
O=C1N=C(NCc2cccs2)S/C1=C\c1ccc2ncccc2c1 | 3 | 3 | 3 | 9 | 3 | 3 | 3 | 3 | 3 | 3
Nc1nccc2c1ncn2[C@@H]1C=C(CO)[C@@H](O)[C@H]1O [3-Deazaneplanocin A hydrochloride] | 1 | ≤ 0.3 | ≤ 0.3 | 1 | 1 | 1 | 1 | 1 | 3 | 1
CCCCc1oc2ccc(NS(C)(=O)=O)cc2c1C(=O)c1ccc(OCCCN(CCCC)CCCC)cc1 [dronedarone] | 9 | – | – | 9 | 9 | 3 | 9 | 9 | 9 | 9
C/C(=N/NC(=N)N)c1ccc(NC(=O)Nc2ccc(/C(C)=N/NC(=N)N)cc2)cc1 | 9 | – | 9 | 3 | 9 | 3 | 3 | 3 | – | –
C[C@@H]1C[C@H]2[C@@H]3CCC4=CC(=O)C=C[C@]4(C)[C@@]3(Cl)[C@@H](O)C[C@]2(C)[C@@]1(OC(=O)c1ccco1)C(=O)CCl [mometasone furoate] | ≤ 0.3 | ≤ 0.3 | – | – | – | – | – | – | – | –
c1cc(-c2cc(C3CCNCC3)[nH]n2)ccn1 | 9 | – | 9 | – | – | – | 9 | 9 | – | –
CC/C(=C(/c1ccccc1)c1ccc(OCCN(C)C)cc1)c1ccccc1 [tamoxifen] | 9 | – | – | 9 | 9 | 3 | 9 | 9 | 9 | 9
O=c1c(-c2ccc(O)cc2)coc2cc(O[C@@H]3O[C@H](CO)[C@@H](O)[C@H](O)[C@H]3O)cc(O)c12 [Genistin] | 9 | 9 | – | – | – | – | 9 | 9 | 9 | –
COc1cc2c(cc1NS(=O)(=O)c1ccc(Br)cc1C)n(C)c(=O)n2C | 9 | 9 | 3 | 9 | – | 3 | – | – | – | –
CC1(C)O[C@@H]2C[C@H]3[C@@H]4C[C@H](F)C5=CC(=O)C=C[C@]5(C)[C@@]4(F)[C@@H](O)C[C@]3(C)[C@]2(C(=O)CO)O1 [fluocinolone acetonide] | ≤ 0.3 | ≤ 0.3 | – | – | – | – | ≤ 0.3 | – | – | –
Cc1cc(F)c(Nc2ncnc3cc(OCc4ccccc4)ccc23)cc1O | 9 | – | – | – | – | – | – | 3 | – | 9
Cc1cc2c(F)c(Oc3ncnn4cc(OC[C@@H](C)OC(=O)[C@H](C)N)c(C)c34)ccc2[nH]1 [brivanib-alaninate] | 9 | 9 | 3 | 9 | 3 | 9 | 3 | 3 | 3 | 3
Nc1nccc(-c2ccc3noc(-c4ccc(Cl)cc4)c3c2)n1 [PIM-1 Inhibitor 2] | 9 | 9 | – | – | 9 | – | 9 | 9 | 9 | 9
C=C1C(=O)O[C@@H]2C=C(C)CCC=C(C)CC[C@@H]12 [Costunolide] | 9 | – | 9 | 3 | 9 | – | 9 | – | 9 | 9
CN(C)c1ccc(/C=C2\C(=O)Nc3ccccc32)cc1 | 9 | 3 | – | 9 | 9 | 9 | 9 | 3 | 9 | –
CC(C)c1cnn2c(NCc3ccccc3)cc(NCCCCCCN)nc12 [BS 181 dihydrochloride] | 9 | 9 | – | – | – | – | – | 9 | 9 | 9
COc1cc2ncnc(Nc3cccc(Br)c3)c2cc1OC | 1 | ≤ 0.3 | – | 9 | 9 | 9 | – | 9 | 3 | –
O=S(=O)(c1cccc2c(O)nccc12)N1CCCNCC1 [HA 1100 hydrochloride] | 9 | 9 | ≤ 0.3 | 9 | 1 | – | 9 | 3 | 9 | 3
Cc1cccc(C)c1OCC(=O)N[C@@H](Cc1ccccc1)[C@@H](O)C[C@H](Cc1ccccc1)NC(=O)[C@H](C(C)C)N1CCCNC1=O [lopinavir] | 9 | – | – | – | – | 9 | – | 9 | – | –
CC(C)C(=O)SCCCCCCC(=O)Nc1nc(-c2ccccc2)cs1 | 1 | – | 3 | – | – | – | 1 | 1 | 9 | 1
O=c1cc(-c2ccccc2)oc2c(O)c(O)ccc12 [7,8-Dihydroxyflavone] | 9 | – | 9 | 9 | – | – | 9 | 9 | – | 9
O=C(Nc1ccccc1)c1cc([N+](=O)[O-])ccc1Cl | 9 | – | – | – | – | – | – | 9 | – | –
